Bioassay records from PubChem BioAssay.
M1 PAM: human M1 muscarinic receptor positive allosteric modulators, primary screen, CHO-K1 cells, Fluo-8 calcium fluorescence, 1536-well | CHO-K1 hM1, ACh EC20; 0% = ACh EC20, 100% = maximal ACh | 0.088% of 360,000 active | Muscarinic acetylcholine receptor M1 (Homo sapiens), P11229 | activation, % at 3 µM; in the data active = activation above about 19%, passing the limit was not always enough
M4 antag: human M4 muscarinic receptor antagonists, primary screen, CHO cells, Fluo-8 calcium fluorescence; Muscarinic acetylcholine receptor M4 (Homo sapiens), P08173; CHO-hM4 cells, ACh EC80; inhibition, % at 3 µM; 0.73% of 360,000 active; AID 624125, 2012;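 active = inhibition above its plate's cutoff, the mean inhibition of sample wells plus 3 SD, cut at about 27% in these data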;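 also: 0% = acetylcholine EC80 with DMSO and 100% = DMSO without agonist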
Target sequence (P08173 whole entry, looked up): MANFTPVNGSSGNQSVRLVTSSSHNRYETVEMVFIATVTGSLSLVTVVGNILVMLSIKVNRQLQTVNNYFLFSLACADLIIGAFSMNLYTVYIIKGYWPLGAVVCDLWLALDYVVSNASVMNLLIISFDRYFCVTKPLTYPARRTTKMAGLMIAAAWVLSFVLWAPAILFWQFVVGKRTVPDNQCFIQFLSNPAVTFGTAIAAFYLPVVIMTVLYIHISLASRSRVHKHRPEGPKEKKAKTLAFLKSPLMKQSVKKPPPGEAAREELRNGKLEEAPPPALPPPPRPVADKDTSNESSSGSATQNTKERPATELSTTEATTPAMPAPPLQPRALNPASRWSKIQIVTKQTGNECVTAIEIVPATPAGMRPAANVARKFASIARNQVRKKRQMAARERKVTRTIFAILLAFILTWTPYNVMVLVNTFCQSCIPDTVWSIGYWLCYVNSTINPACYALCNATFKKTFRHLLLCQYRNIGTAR
M1 ag: human M1 muscarinic receptor agonists, primary screen, Fluo-8 calcium fluorescence, CHO-K1 cells, HTS | 0.33% of 360,000 active | activation, % at 3 µM | CHO-K1 hM1, agonist mode; 0% DMSO, 100% acetylcholine EC100 | Muscarinic acetylcholine receptor M1 (Homo sapiens), P11229;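 active = activation above the run's mean compound activation plus 3 SD, cut at about 16% in these data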;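 also: peak over basal fluorescence ratio within a 140 s kinetic read after compound addition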
CHRM1 antagonist: human M1 muscarinic receptor antagonists, primary screen, CHO-K1 cells, Fluo-8 calcium fluorescence, 1536-well; CHO-K1 hM1, ACh EC80 antagonist; inhibition, % at 3 µM; 1.3% of 360,000 active;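 active = percent inhibition above its own plate's cutoff, namely the mean of that plate's compound wells plus 3 SD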;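 also: peak over basal fluorescence ratio during 140 s after agonist addition; 0% = ACh EC80 plus DMSO and 100% = DMSO alone without agonist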
CHRM4 PAM: human M4 muscarinic receptor positive allosteric modulators, primary screen, CHO-K1 cells, Fluo-8 calcium fluorescence; Muscarinic acetylcholine receptor M4 (Homo sapiens), P08173; CHO-K1 hM4/Gqi5, ACh EC20; 0% = ACh EC20, 100% = maximal ACh; activation, % at 3 µM; 0.4% of 360,000 active;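 active = activation above its plate's cutoff, the mean activation of sample wells plus 3 SD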
CHRM4 agonist: human M4 muscarinic receptor agonists, primary screen, CHO-K1 cells, Fluo-8 calcium fluorescence | Muscarinic acetylcholine receptor M4 (Homo sapiens), P08173 | CHO-K1 hM4/Gqi5; vehicle 0%, full acetylcholine response 100% | activation, % at 3 µM | 0.14% of 360,000 active | AID 624127, 2012;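 active = activation above the run mean over all test wells plus 3 SD, cut at about 32% in these data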;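 also: peak over basal fluorescence ratio per well then scaled between controls; 0% = DMSO wells and 100% = acetylcholine at EC100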
* hit, by the source's call. A selection: hits, their analogues and other compounds. The true share with any hit is near 2.2%.

SMILES	M1 PAM	M4 antag	M1 ag	CHRM1 antagonist	CHRM4 PAM	CHRM4 agonist
COc1ccc(C2C3=C(CCCC3=O)Nc3ccc4ncccc4c32)cc1OC (configuration not stated)	1.1	-9.1	-4.3	8.0	-1.6	14.4
O=C(c1ccc2c(=O)n3c(nc2c1)CCCCC3)N1CCN(c2cccc(Cl)c2)CC1	-27.5	-15.2	-12.8	31.6*	-14.4	7.7
COC(C[C@H](O)[C@@H](C)[C@@H](O)COCc1ccccc1)OC	4.2	-1.5	0.6	-1.6	5.5	0.3
CC1CCN(C(=O)c2ccc(NS(C)(=O)=O)cc2)CC1	4.4	10.5	-3.2	-4.2	4.1	0.7
COc1ccc(N2CCN(CCCNC(=O)C3CCC(CNc4nc(=S)[nH]c5ccccc45)CC3)CC2)cc1 (configuration not stated)	3.9	-9.9	-7.0	-2.8	-13.4	10.0
O=C(O)c1cccc(Nc2nc(Nc3ccccc3)nc(N3CCCC3)n2)c1	7.9	-6.1	-3.8	-5.5	24.8*	-0.4
CC(NC(=O)COC(=O)CCc1nc(=O)c2ccccc2n1C)c1ccccc1 (configuration not stated)	10.6	7.9	-10.0	-11.1	-5.0	0.9
Cc1ccc(C(=O)NC(=S)NCc2ccccc2)cc1	-3.5	-9.7	-8.5	-8.0	-5.0	-1.4
COc1ccc([N+](=O)[O-])cc1NC(=O)COC(=O)c1ccc(O)cc1	5.9	-4.0	-1.9	-29.4	6.0	2.0
CS(=O)(=O)c1ccccc1C(=O)Nc1ccc(-c2nc3ccccc3[nH]2)cc1	1.1	2.2	-2.2	-4.4	-1.2	3.1
COCc1cc([C@@H]2C[C@H]3CN(c4ccccc4)C(=O)[C@]34CCCN24)ccc1OC	-29.9	17.6	-10.3	57.4*	-14.7	1.1
Cc1nc2ccccc2c(=O)n1/N=C/c1cn[nH]c1-c1ccccc1	-8.5	4.7	-3.3	7.6	-2.4	0.6
COc1ccc(C(C[N+](=O)[O-])c2c(-c3ccccc3)cc3ccccn23)c(OC)c1 (configuration not stated)	-4.9	5.1	-6.9	12.4	-0.7	0.8
Cc1ccc(N(C)C(=O)N2CCN(S(=O)(=O)c3ccc(C)cc3)CC2)cc1	25.4*	-6.8	18.8*	-14.8	-2.0	2.8
Cc1cc2n(n1)C(c1ccc(O)cc1)Nc1ccccc1-2 (configuration not stated)	5.5	13.2	1.0	0.2	30.3*	1.0
CC(=O)Nc1ccc(NC(=O)CSc2nnc3ccc(-c4cccnc4)nn23)cc1	-7.7	-9.7	-0.5	19.9*	-4.1	0.2
O=C(OCn1ncc(Cl)c(Cl)c1=O)c1cccc(C(F)(F)F)c1	-0.9	58.2*	-5.3	12.3	-17.2	2.7
CN(C)S(=O)(=O)c1cccc(NC(=O)c2ccc(S(=O)(=O)N3CCCCC3)cc2)c1	-26.8	-14.2	-5.2	26.9*	-8.4	15.0
CCN(CC)c1ccc(/C=C2\SC(=O)N(C(C)C)C2=O)o1	3.8	40.6*	3.3	4.9	-2.8	4.0
CCN(C(=O)/C=C/c1ccc2c(c1)OCO2)c1ccccc1	4.7	-12.3	-10.8	-15.3	23.8*	0.8
Cc1ccc(C(=O)NCC(=O)NCc2cc(=O)n(C)c(=O)n2C)cc1C	3.1	8.5	0.2	3.9	1.6	-0.4
c1ccc(Nc2nc(N3CCCC3)nc(N3CCCC3)n2)cc1	1.4	-0.8	-6.4	-3.8	-2.2	-2.8
CC(OC(=O)/C(C#N)=C/c1ccc(N(C)C)cc1)C(=O)N(C)c1ccccc1 (configuration not stated)	-16.9	3.9	13.3	23.9	-17.2	31.0
Cc1ccc(C)c2[nH]c(=O)c(CN(Cc3ccc4c(c3)OCO4)Cc3nnnn3Cc3ccco3)cc12	-1.1	12.0	2.0	18.5	-10.9	10.7
Cc1ccc(-n2nc3c(N4CCC(C(=O)N5CCN(C)CC5)CC4)nnc(C)c3c2C)cc1	-0.4	10.8	-5.5	-4.7	-5.3	-0.8
Cc1sc2cc(-c3cccc([N+](=O)[O-])c3)c(-c3cccc([N+](=O)[O-])c3)c[n+]2c1C	-21.6	18.4	-10.2	32.5*	-12.6	-0.3
